Integrin act MD: integrin-mediated muscular dystrophy alleviation activation; alpha7betagal myoblasts, beta-gal FDG fluorescence, 48 h; Potency, µM (titrated, usually from 38.3 µM), most hits filed as activators; hit rate 0.064% among 350,000; also: nearly all actives have a fitted effect of over 60% in size
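Alpha7betagal+/- myoblasts (passage 13) were plated 16-24 hr, then exposed to compounds (1:260 dilution of DMSO stock) for 48 hours at 37C. After MPER lysis, β-galactosidase reporter activity was read as FDG fluorescence (ex 480/em 540) after 30 minutes.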
S2 tox: cell viability loss in ATXN counter-screen; S2 cells (HEK-293 line with an ATXN2-luciferase reporter) viability, CellTiter-Fluor protease fluorescence, 24 h; Potency, µM (highest dose often 56.7 µM), hits mostly cytotoxic; hit rate 0.49% among 400,000; also: nearly all actives have a fitted effect of over 40% in size
D3 antag: D3 dopamine receptor (human) antagonism. hit rate 2.5% among 360,000. AID 652054. max response, negative = inhibition, %. D3R cells, DiscoveRx beta-arrestin luminescence, antagonist mode; hits give low values; in the data active = max response below about -50%; inconclusive = no clear call, values can overlap the other calls
Target sequence (P35462 whole entry, looked up): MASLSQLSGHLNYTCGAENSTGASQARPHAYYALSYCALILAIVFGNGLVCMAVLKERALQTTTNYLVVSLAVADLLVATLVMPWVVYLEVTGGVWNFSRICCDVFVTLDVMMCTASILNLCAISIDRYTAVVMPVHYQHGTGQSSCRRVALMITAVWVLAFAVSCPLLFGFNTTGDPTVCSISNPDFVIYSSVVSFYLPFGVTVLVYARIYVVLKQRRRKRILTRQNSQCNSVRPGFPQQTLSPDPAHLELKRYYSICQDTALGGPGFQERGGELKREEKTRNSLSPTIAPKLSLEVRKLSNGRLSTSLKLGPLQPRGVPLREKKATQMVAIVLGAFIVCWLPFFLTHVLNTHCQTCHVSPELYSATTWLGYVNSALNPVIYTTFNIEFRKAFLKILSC
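Cells expressing the human receptor were seeded at 1500 cells/well, incubated overnight at 37 degrees C in 5% CO2, then exposed to library compounds with dopamine controls for 90 minutes at 37 degrees C before luminescent detection.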
DRD3 agonist: activates the human D3 dopamine receptor; P35462; D3R DiscoveRx beta-arrestin cells, luminescence, 90 min; max activation, %; hit rate 0.58% among 410,000; AID 652048; in the data active = max activation above about 30%
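Agonist mode: compounds and dopamine controls were applied to plated cells for 90 min at 37 degrees C after an overnight attachment at 1500 cells/well. Luminescent read-out followed 30 - 60 minutes at room temperature with DiscoveRx detection reagent.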
ATXN2 expr inh: inhibitors of ATXN2 expression. HEK-293 ATXN2-luciferase reporter, luminescence, 24 h. Potency, µM (doses to about 57 µM), usual class: inhibitors. hit rate 0.72% among 360,000; also: nearly all actives have a fitted effect of over 55% in size
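qHTS (up to 57 uM final) was run with 24 h compound exposure of reporter cells at 37 °C. Each well was multiplexed: SteadyGlo luminescence measured ATXN2-luciferase expression after a fluorogenic Gly-Phe-AFC viability readout (25 uM final).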
IL1B secr inh: blocks inflammasome-driven IL-1 beta release. activity change, % at 57.5 µM. THP-1 LPS/ATP IL-1B secretion, AlphaLISA, 16 h; hits give low values. AID 743279. hit rate 4.7% among 360,000; in the data active = activity change below about -50%; inconclusive = mostly about -30% to -49%
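Secreted IL-1B measured by AlphaLISA bead assay after 16 h compound exposure of THP-1 cells; compounds (final up to 57.5 uM) added 1 h before LPS (250 ng/mL) and ATP (1.25 mM) stimulation; lower signal means less secretion.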
Large screens that a line does not name were inactive. The list is not random: actives were taken first. Their share in the collection is about 7%. Unless noted, calls follow the shape of the dose curve; as a rule, active = well fitted curve in the direction sought with a large enough effect; inconclusive = small, poorly fitted or top-dose-only effect, or another doubt; inactive = no such curve, though single readings can be large; an effect the other way counts as inactive or inconclusive.

CCOC(=O)CNC(=O)N1CCCC(C(=O)c2cc(C)c(OC)c(C)c2)C1 (stereo not drawn)	none
COC(=O)[C@@H]1[C@@H]2C[C@H]3c4[nH]c5cc(OC)ccc5c4CCN3C[C@@H]2C[C@H](OC(=O)c2cc(OC)c(OC)c(OC)c2)[C@H]1OC	none (no result: Integrin act MD, D3 antag, DRD3 agonist, ATXN2 expr inh, IL1B secr inh)
Cc1c(Cl)cccc1N1CC(c2nc3ccccc3n2Cc2ccccc2F)CC1=O (stereo not drawn)	S2 tox 31.6µM (no result: Integrin act MD, D3 antag, IL1B secr inh)
COc1ccccc1N1CCN(CCCN2CC(=O)N3CCCCC3C2=O)CC1 (stereo not drawn)	D3 antag -53
CCCC(=O)Nc1ccc(S(=O)(=O)Nc2cc(C)nc(C)n2)cc1	none
O=C(O)c1cc(N=Nc2c(O)ccc3ccccc23)cc(C(=O)O)c1	S2 tox inconclusive
CCCN1C2CCCC1CC(NC(=O)c1cccc([N+](=O)[O-])c1)C2 (stereo not drawn)	Integrin act MD 10µM
COCOc1ccc(/C=C/C(=O)c2c(OCOC)cc(OCOC)c(CC=C(C)C)c2O)cc1OCOC	DRD3 agonist 42.3
CC(C)C1C(=O)N(Cc2cn(CCC3OCCCO3)nn2)CCS(=O)(=O)N1Cc1ccc(-c2ccc(Cl)c(Cl)c2)cc1 (stereo not drawn)	ATXN2 expr inh inconclusive, IL1B secr inh -80 (no result: S2 tox)
CCOc1ccc(C(=O)Nc2cc(-c3nc4ccccc4[nH]3)ccc2C)cc1[N+](=O)[O-]	IL1B secr inh -50.4
COCCNCCOCCOc1ccc(Cl)c(C)c1	D3 antag -51.8
COc1ccc(Br)cc1/C=C/C(=O)Nc1ccc2ccccc2c1	S2 tox inconclusive
CCOCCCNC(=S)N(CCN(C)C)Cc1cc2cc3c(cc2[nH]c1=O)OCCO3	none
CC(C)N=c1scc(-c2cccs2)n1/N=C/c1ccc(O)c(O)c1O	S2 tox inconclusive, DRD3 agonist 64, ATXN2 expr inh inconclusive, IL1B secr inh -83
CC1=C(C(N)=O)C(c2cccc(Br)c2)n2nc(SCc3ccccc3Cl)nc2N1 (stereo not drawn)	DRD3 agonist 56 (no result: Integrin act MD, D3 antag, IL1B secr inh)
COc1ccc(/C=N\NC(=O)c2cc3c(ccc4ccccc43)o2)cc1O	none
CC(CNC(=O)[C@@H](Cc1ccccc1)NC(=O)CC[C@H]1O[C@@H](n2ccc(=O)[nH]c2=O)[C@H](O)[C@@H]1O)c1ccccc1 (stereo partly drawn)	IL1B secr inh -66 (no result: Integrin act MD)
O=C(Nc1ccc2c(c1)CCC2)c1cccs1	IL1B secr inh -63
CCn1c(=O)c(-c2nc3ccccc3[nH]2)c(O)c2ccccc21	D3 antag -86.3
COc1ccccc1-c1nnc2sc(COc3ccc(Cl)cc3Cl)nn12	ATXN2 expr inh inconclusive, IL1B secr inh -76
CC(CN1CCOCC1)OC(=O)/C=C/c1ccccc1 (stereo not drawn)	none
CC1Nc2ncnc(N3CCN(c4ccccn4)CC3)c2N(Cc2ccccc2)C1=O (stereo not drawn)	D3 antag -106.3
COc1ccc2[nH]c(-c3ccc(C)cc3)cc(=O)c2c1	ATXN2 expr inh 17.8µM
CC1C(=O)c2ccccc2CC1C(=O)O (stereo not drawn)	none
CCCn1c(SCC(=O)Nc2nc3c(s2)CCCC3)nc2c1c(=O)n(C)c(=O)n2C	none (no result: S2 tox, ATXN2 expr inh)
Cc1oc(-c2ccc(Cl)cc2)nc1CN1CCCC(C(=O)NCc2ccccc2)C1 (stereo not drawn)	S2 tox inconclusive, ATXN2 expr inh inconclusive (no result: Integrin act MD, D3 antag, IL1B secr inh)
O=c1c2cn[nH]c2nc(SCc2cc(=O)n3cc(Br)ccc3n2)n1-c1ccc(Br)cc1	IL1B secr inh -51
COC(=O)C1(S(=O)(=O)c2cc(Br)cc3c2N(C(C)=O)CC3)CC1	D3 antag inconclusive
Cc1ccccc1NC(=O)CCS(=O)(=O)c1ccc(Br)s1	none
Cc1cc(C)c2nc(C)cc(Nc3ccc(C(=O)N(C)C)cc3)c2c1	none (no result: ATXN2 expr inh)
C/C(CC(=O)Nc1ccc(OCc2ccccc2)cc1)=N\NC(=O)C(=O)Nc1ccc(C)c(Cl)c1	S2 tox inconclusive, ATXN2 expr inh inconclusive
COC(=O)c1c(-c2cc(OC)cc(OC)c2)sc2ccc(OC)cc12	DRD3 agonist 62
CCOc1ccccc1NC(=O)CN(c1ccc(C)cc1)S(=O)(=O)c1c(C)n[nH]c1C	IL1B secr inh -95.2
CCC(C(=O)NCCCN1CC(C)CC(C)C1)n1ncn2c(cc3occc32)c1=O (stereo not drawn)	D3 antag inconclusive
Cc1ccc(Nc2cc(C)nc3ccccc23)c(C)c1	IL1B secr inh -95
O=C(O)CCNc1cc(N2CCN(C(=O)c3ccco3)CC2)c2noc3c2c1C(=O)c1ccccc1-3	Integrin act MD inconclusive, S2 tox inconclusive, IL1B secr inh -71
CCOC(=O)Cc1csc(NC(=O)c2ccc(S(=O)(=O)N3CCCCC3)cc2)n1	DRD3 agonist 36
COc1cc([C@@H]2c3cc4c(cc3[C@@H](O[C@@H]3O[C@@H]5CO[C@@H](c6cccs6)O[C@@H]5[C@H](O)[C@@H]3O)[C@H]3COC(=O)[C@H]23)OCO4)cc(OC)c1O	ATXN2 expr inh 0.17µM (no result: Integrin act MD, S2 tox, D3 antag, DRD3 agonist, IL1B secr inh)
Cc1nn2c(nc(N3CCCCC3)c3ccccc32)c1C=O	IL1B secr inh -74.4 (no result: S2 tox)
Cc1ccc(C[n+]2cc(-c3ccc(Cl)cc3)n3c2CCC3)cc1	S2 tox inconclusive, IL1B secr inh -92
COC(=O)C(CCSC)NC(=O)Cn1ncc2c(=O)oc3ccccc3c21 (stereo not drawn)	IL1B secr inh -55
CC1CCCN(C(=O)CSCC(=O)N=c2sc3ccccc3n2C)C1 (stereo not drawn)	none
COc1ccccc1-c1c(C(F)(F)F)oc2cc(OCC(=O)Nc3ccccc3C(F)(F)F)ccc2c1=O	none
Cc1ccn2c(Nc3ccc4c(c3)OCO4)c(-c3ccccn3)nc2c1	S2 tox inconclusive, D3 antag -53.5, ATXN2 expr inh inconclusive, IL1B secr inh -98.4
O=C(c1cc2cc(F)ccc2[nH]1)N1CCN(c2cccc(Cl)c2)CC1	none
CCCCCc1c(-c2cccc(Cl)c2)ncn1CCc1ccccc1OC	none (no result: Integrin act MD)
Cn1nc([N+](=O)[O-])nc1Sc1nnc(-c2ccccc2)o1	S2 tox inconclusive, IL1B secr inh -96
O=C(OCCn1c(=S)sc2ccccc21)c1ccccc1	none
Cc1ccc(-n2nnnc2SCC(=O)N2CCNC2=O)cc1C	Integrin act MD inconclusive (no result: ATXN2 expr inh)
O=C(CSC(=S)N1CCCC1)Nc1ccc(Br)cc1Cl	none
CCc1ccc(S(=O)(=O)NC2CCCCNC2=O)cc1 (stereo not drawn)	none (no result: ATXN2 expr inh)

Compound activity from PubChem.
